Structures are written as SMILES. Among all 260,000 compounds or so, about 1,500 (0.58%) were called active. Inconclusive results (about 5%) are left out. Only a sample is shown. Measured potencies and affinities stand elsewhere. Unmarked numbers belong to inactive results.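 Rule for the calls: active = inhibition above a set limit at one or more doses, reproduced on every date tested; inconclusive = results disagree between test dates, or hit never tested in dose response; inactive = the rest.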

This assay deals with Virion infectivity factor (Human immunodeficiency virus type 1 group M subtype B (isolate BH10)) + Virion infectivity factor (Human immunodeficiency virus type 1 group M subtype B (isolate BRU/LAI)) + Virion infectivity factor (Human immunodeficiency virus type 1 group M subtype B (isolate PCV12)) + Virion infectivity factor (Human immunodeficiency virus type 1 group M subtype B (isolate HXB2)) + DNA dC->dU-editing enzyme APOBEC-3G (Homo sapiens) (UniProt P69720+P69721+P69722+P69723+Q9HC16). The assay can be described thus: HIV-1 Vif–A3G interaction blockers – biochemical, TR-FRET, GST-Vif 1-94, biotin-A3G peptide, dose response retest, primary screen (AID 1117319).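 Note: Vif residues 1-94 fused to GST binding biotinylated APOBEC3G peptide 110-148; 0% = full assay without inhibitor and 100% = GST in place of GST-Vif.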 Particulars: TR-FRET GST-Vif / biotin-A3G peptide binding; active compounds read high.
For `CCCCN(C(=O)C(C)(C)Oc1ccc(Cl)cc1)c1c(N)n(CCC)c(=O)[nH]c1=O`, the inhibition was -3.39%. Under `CC(C)CN(CC(C)C)C(=O)Nc1cccc([N+](=O)[O-])c1` stands 0.14%. With `CCC(C)NC(=O)CSc1nnc(-c2cc(OC)c(OC)c(OC)c2)c(-c2cc(OC)c(OC)c(OC)c2)n1` (stereo unspecified), the inhibition is 2.7%. Under `NC(=O)NC(=O)CN1C(=O)NC2(CCOc3ccccc32)C1=O` (stereo unspecified) stands 5.28%; under `N=C1C(c2ccccc2)=C(O)CN1c1cccc(O)c1`, 10.9%; under `O=C1CSc2ccc(C(=O)O)cc2N1`, 10.3%. Consider `COC(=O)c1ccc(C2Nc3ccc(/C(C)=N/NC(=O)C(OC)c4ccccc4)cc3C3C=CCC32)cc1` (stereo unspecified), for which the inhibition is 11.3%. The result for `Cc1ccc2c(c1)[C@H]1OCC[C@H]1[C@@H](c1ccncc1)N2` reads 27.8%; that for `CC1Cc2cc(C(=O)O)ccc2O1` (stereo unspecified), -3.49%; that for `CCc1ccc2oc(=O)cc(CN3CCN(CCO)CC3)c2c1`, 4.78%. `CC/C(=N\Nc1ccc([N+](=O)[O-])cc1[N+](=O)[O-])c1ccc(O)cc1`: the inhibition was -6.92%. The result for `COc1ccc(-c2nn3c(-c4ccccn4)nnc3s2)cc1OC` reads 12.7%; that for `COc1cccc(-c2nnc3sc(-c4ccccn4)nn23)c1`, -11.4%; that for `COC(=O)c1cc(C)ccc1/C=C1/Cc2c(C)cc(C)cc2C1=O`, -4.06%.

`CC1CC1C(=O)OCC(=O)Nc1ncc(Cl)cc1Cl` (stereo unspecified): the inhibition is 6.04%.

Consider `CCCc1cc(=O)n2[nH]c(C)c(-c3ccccc3OC)c2n1`, for which the inhibition is -0.45%. In the case of `CCc1cc(=O)n2[nH]c(C)c(-c3ccc(OC)cc3)c2n1`, the inhibition was -3.08%. In the case of `COc1ccc(S(=O)(=O)N2CCC(C(=O)NCCC(=O)NCc3cccnc3)CC2)cc1`, the inhibition is -0.14%. With `Cc1noc(C)c1CCC(=O)Nc1cc(C(=O)O)ccc1Cl`, the inhibition is 4.29%. Under `Cc1ccc(NC(=O)CN2C(=O)N/C(=C/c3ccc(C)o3)C2=O)cc1` stands 30.9%; under `Cc1ccc(NC(=O)CN2C(=O)N/C(=C/c3ccc4c(c3)OCCO4)C2=O)cc1`, -0.54%. Consider `N=C1/C(=C\c2ccc(SCc3ccccc3)o2)C(=O)N=C2SC=NN12`, for which the inhibition was 1.67%. Turning to `N=C1/C(=C\c2ccc(OC(=O)c3ccco3)cc2)C(=O)N=C2SC=NN12`, the inhibition is 2.2%.

`CCCC1=NN2C(=N)/C(=C\c3cc(C)n(-c4cccc(C)c4)c3C)C(=O)N=C2S1`: the inhibition was -10.2%. Take `N=C1/C(=C\c2ccc(SCc3ccccc3)o2)C(=O)N=C2SC(CC(=O)N3CCOCC3)=NN12`: the inhibition is 18.9%. Under `CCC1=NN2C(=N)/C(=C\c3cccn3-c3ccc(C)c(C)c3)C(=O)N=C2S1` stands 2.9%; under `CC1=NN2C(=N)/C(=C\c3ccc(SCc4ccccc4)o3)C(=O)N=C2S1`, 26.3%. Turning to `CCC1=NN2C(=N)/C(=C\c3cccn3-c3ccc(Cl)cc3)C(=O)N=C2S1`, the inhibition is 0.75%. The result for `CCC1=NN2C(=N)/C(=C/c3c(C)nn(-c4ccccc4)c3Cl)C(=O)N=C2S1` reads 6.74%; that for `CCn1c(C(=O)O)c(S(=O)(=O)c2ccc(Cl)cc2)c2ccccc21`, -1.5%; that for `Nc1nnc(SCC(=O)OCc2ccccc2)s1`, 11.6%. The result for `COc1ccc(CCNC(=O)CN2C(=O)NC(c3ccccc3)(c3ccccc3)C2=O)cc1` reads 2.71%; that for `COc1ccc(-c2csc(N(CCc3ccccc3)C(=O)COc3ccccc3)n2)cc1`, -2.24%; that for `O=C1CC(c2ccccc2)NC(=S)N1` (stereo unspecified), 0.02%. Take `Cc1ccc(/C=c2\sc3n(c2=O)CN(c2cccc(Br)c2)CN=3)o1`: the inhibition was 27.7%.

For `Cc1onc(-c2ccccc2)c1C(=O)N1CCN(c2ccc([N+](=O)[O-])cc2)CC1`, the inhibition was -0.35%. For `O=C1N(Cc2cccc(Cl)c2)C[C@@H]2C[C@@H](c3c[nH]c4ccccc34)N3CCC[C@@]123`, the inhibition is 0.3%. The result for `Cc1ccc(C(=O)OCC(=O)NCc2ccccc2)cc1S(=O)(=O)N1CCCCC1` reads -8.21%. The result for `Cn1c(N2C(=O)CC(Cc3ccccc3)C2=O)nc2ccccc21` (stereo unspecified) reads -1.11%; that for `O=C1NC(=S)SC1=Cc1ccccc1Cl`, 1.68%; that for `O=C1NC(=O)C(=Cc2ccco2)S1`, -2.41%. Under `Cc1sc2ncn(-n3c(C)ccc3C)c(=O)c2c1C` stands 5.69%; under `COc1ccccc1-n1c(CNC(=O)c2ccco2)nnc1SCC(=O)Nc1ccc(F)cc1`, -4.03%; under `Cc1nc2[nH]c(=S)[nH]c(=O)c2nc1C`, 17.2%. Consider `O=c1[nH]c(=S)[nH]c2nccnc12`, for which the inhibition is -0.53%.

`COc1cc(C(=O)Nc2c(C)cc(C)cc2C)c([N+](=O)[O-])cc1OC`: the inhibition was -0.83%. Under `O=C(CCc1nnc(CCCCc2ccccc2)o1)N1CCCC(O)C1` (stereo unspecified) stands 20%; under `COc1cc(/C=N/NC(=O)CNc2n[nH]c(=O)[nH]c2=O)ccc1OCc1ccccc1`, 2.21%.

`O=C(CNc1n[nH]c(=O)[nH]c1=O)N/N=C/c1ccccc1`: the inhibition was -4.54%.

For the compound `COc1ccc(C(CNC(=O)c2ccc(OCC3CCCO3)cc2)N2CCOCC2)cc1` (stereo unspecified), the inhibition was -4.51%.

As to `CCCn1c(NC(=O)CSCC(=O)Nc2cc(C)on2)nc2ccccc21`, the inhibition is -0.74%.

As for `c1coc(-c2nc3ccccc3s2)c1`, the inhibition was 1.82%.

Take `c1coc(-c2ncc[nH]2)c1`: the inhibition is 0.85%. The result for `COc1ccc2nc3c(nc2c1)CCCC3` reads -1.28%. The result for `c1coc(Cn2c(-c3ccco3)nc3ccccc32)c1` reads 6.18%. The result for `c1coc(-c2cnc3ccccc3n2)c1` reads -5.45%; that for `CCn1c(-c2ccco2)nc2ccccc21`, 0.82%; that for `COc1ccc2nc3ccccc3nc2c1`, 0.36%. `S=c1nc(-c2ccco2)[nH][nH]1`: the inhibition was 6.53%.

With `COc1ccc(N(C(=O)c2ccco2)C(C(=O)NC2CCCC2)c2ccco2)cc1OC` (stereo unspecified), the inhibition was 0.94%. For the compound `COc1ccccc1/C=C/C(=O)OCC(=O)NC(=O)NC1CCCC1`, the inhibition was -1.97%.

`CCn1cc(Cl)c(C(=O)Nc2cccc(C(F)(F)F)c2)n1`: the inhibition is -0.07%. The result for `CC1(C)CC(NC(=O)COc2ccc([N+](=O)[O-])cc2)CC(C)(C)N1` reads -0.99%. The result for `CC(C(=O)O/N=C(\N)c1cccnc1)c1ccc([N+](=O)[O-])cc1` (stereo unspecified) reads -1.85%.

As for `COc1cc(/C=C/C(=O)OCC(=O)c2ccc(S(=O)(=O)N3CCCCC3)cc2)cc(OC)c1OC`, the inhibition was -29.8%. The result for `Cc1ccc(OCCSc2nc(NC(C)C)nc(NC(C)C)n2)cc1` reads -8.83%; that for `CC(C)(C)NC(=O)CN1CCN(C(=O)CCl)CC1`, -2.69%; that for `Cc1oc2ccc(O)c(CN3CCOCC3)c2c1C(C)O` (stereo unspecified), -6.07%. As to `COCCN1C(=O)CC(NNC(=O)c2ccc(S(=O)(=O)N3CCCC3)cc2)C1=O` (stereo unspecified), the inhibition was 8%. Under `CCCC(C)NC(=O)c1ccc(-c2ccccc2)cc1` (stereo unspecified) stands -5.95%; under `Nc1nnc(-c2ccco2)s1`, 15.6%; under `Nc1nc(-c2ccco2)cs1`, -0.78%. Under `CCOC(=O)c1cnc(-n2nc(C)cc2C)[nH]c1=O` stands -8.45%; under `Cc1sc(-c2ccccn2)nc1OC(=O)c1ccc(Cl)c(Cl)c1`, -6.3%; under `O=C(COC(=O)c1c2c(nc3ccccc13)/C(=C/c1cccc([N+](=O)[O-])c1)CCC2)NC1CCS(=O)(=O)C1` (stereo unspecified), 29.1%. For the compound `CN(CCC#N)C(=O)COC(=O)c1nn(-c2ccccc2)c(=O)c2ccccc12`, the inhibition was -3.88%. Under `CC1CCCCC1NC(=O)COC(=O)c1ccc2ccccc2n1` (stereo unspecified) stands -3.73%. The result for `CN1CCc2nc3ccccc3c(C(=O)OCC(=O)N(CCC#N)c3ccccc3)c2C1` reads -5.14%; that for `CC1CCCCC1NC(=O)COC(=O)c1c2c(nc3ccccc13)/C(=C\c1ccco1)CC2` (stereo unspecified), 4.28%.

For the compound `CCc1nc2ccccc2c(C(=O)OCC(=O)NC2CCCC2)c1C`, the inhibition was 4.22%.

As for `Cc1ccc(N(Cc2ccccc2)C(=O)c2cccc(S(=O)(=O)N3CC(C)OC(C)C3)c2)cc1` (stereo unspecified), the inhibition is 5.98%. Under `CCCCc1nnc(NC(=O)Cc2ccc(S(=O)(=O)N3CCOCC3)s2)s1` stands -4.48%; under `CCc1ccc(CN(C)C(C)C(=O)NCc2ccccc2)cc1` (stereo unspecified), -5.54%; under `CCOC(=O)c1oc2cc(C)cc(C)c2c1C`, 12.6%.

With `C[C@]1(C(=O)NCCN2CCOCC2)C=C[C@@H](Cc2ccccc2)N1C(=O)c1ccccc1`, the inhibition was -2.79%. The result for `N#Cc1cnc(N)c(Br)c1` reads -0.24%; that for `COc1ccc(-n2c(=S)[nH]c3cc(C(=O)NCc4cccnc4)ccc3c2=O)cc1`, -1.63%. Under `Fc1cccc(F)c1-n1c(CN2CCOCC2)csc1=S` stands -4.65%; under `C/C(N)=C(/C#N)C(=O)CSc1nnc(Nc2cccc(C)c2)s1`, 29.1%. As for `C/C(N)=C(/C#N)C(=O)CSc1nnc(Nc2ccccc2C)s1`, the inhibition is 5.27%. In the case of `Cn1c(SCC(=O)NCc2ccc3c(c2)OCO3)nnc1-c1cc2ccccc2cc1O`, the inhibition is 5.67%.

With `CCNc1nc(NCC)nc(SCC(C)=O)n1`, the inhibition is 1.47%. For `O=C(Cc1c[nH]c2ccccc12)NCc1ccco1`, the inhibition was -2.84%.

On to `O=C(NCc1ccccc1F)c1ccc(S(=O)(=O)NCc2ccco2)cc1`, for which the inhibition was 1.91%. Under `O=C(CCc1c[nH]c2ccccc12)NCc1ccco1` stands 14.9%; under `NS(=O)(=O)c1ccc(CNC(=O)c2ccc(S(=O)(=O)NCc3ccco3)cc2)cc1`, -7.37%.

Source of the values: PubChem BioAssay AID1117319 (Southern Research Institute, 2015).
